These results are taken from PubChem BioAssay (EPA / NIEHS).

Broadly, the AC50 is the concentration giving half of the maximal activity seen.

Read-out in experiment [1]: Matrix Metallopeptidase 9 (MMP9), MMP9 (gene 4318)
Nature of the experiment: BSK_KF3CT_MMP9: BioMAP Diversity Plus: KF3CT Assay for Matrix Metallopeptidase 9 (MMP9) Biomarker Activity (AID 2283074).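 On AC50: MMP9 protein level quantified by ELISA in the co-culture.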 To be noted: primary human keratinocytes with fibroblasts; actives raise or lower the signal. The method in brief: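 Keratinocyte plus foreskin fibroblast human primary skin co-culture was dosed with chemical and MMP-9 was quantified by ELISA 24 h later. Bidirectional curve fitting used DMSO as negative control and activity baseline.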

Read-out in experiment [2]: urokinase plasminogen activator (uPA), PLAU (gene 5328)
Nature of the experiment: BSK_KF3CT_uPA: BioMAP Diversity Plus: KF3CT Assay for urokinase plasminogen activator (uPA) Biomarker Activity (AID 2283075). As to conditions: primary human keratinocytes with fibroblasts; actives raise or lower the signal. In short, it runs like this: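 Human keratinocyte plus foreskin fibroblast primary co-culture exposed to chemical for 24 h. uPA levels were quantified by ELISA, and activity was fitted bidirectionally against a DMSO negative-control baseline.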

Read-out in experiment [3]: CD40, CD40 (gene 958)
Nature of the experiment: BSK_LPS_CD40: BioMAP Diversity Plus: LPS Assay for CD40 Biomarker Activity (AID 2283076). To be noted: primary human HUVEC with PBMC; actives raise or lower the signal. In short, it runs like this:
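Using a multiplexed primary human co-culture (umbilical vein endothelium plus PBMC), CD40 was read by ELISA 24 h after dosing, with cytotoxicity tracked by sulforhodamine B staining of parallel cultures and activity fitted bidirectionally versus DMSO.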

Read-out in experiment [4]: E-selectin (Homo sapiens) (UniProt P16581)
Nature of the experiment: BSK_LPS_Eselectin: BioMAP Diversity Plus: LPS Assay for Eselectin Biomarker Activity (AID 2283077). As to conditions: primary human HUVEC with PBMC; actives raise or lower the signal. In short, it runs like this: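 Dose chemical onto LPS-driven HUVEC/PBMC co-culture; after 24 h, run ELISA for E-selectin; fit up- and down-going responses relative to DMSO control.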

Read-out in experiment [5]: Interleukin-8 (IL8), CXCL8 (gene 3576)
Nature of the experiment: BSK_LPS_IL8: BioMAP Diversity Plus: LPS Assay for Interleukin-8 (IL8) Biomarker Activity (AID 2283078). As to conditions: primary human HUVEC with PBMC; actives raise or lower the signal. The method in brief: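 In this LPS system, chemical-treated human umbilical vein endothelium/PBMC co-cultures were harvested at 24 h for IL-8 ELISA.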

A short description of experiment [6]: BSK_LPS_SRB: Viability Assessment in the BioMAP Diversity Plus: LPS Assay (AID 2283079).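 Further: total protein by sulforhodamine B absorbance as a cytotoxicity measure; measured one day after compound addition; fitted in both directions against DMSO so loss or gain of signal counts.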 To be noted: primary human HUVEC with PBMC. The method in brief: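 Cytotoxicity endpoint in human endothelial–PBMC co-culture: 24 h exposure, then SRB (0.1%) staining, 560 nm read.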
Read-out in experiment [7]: Interleukin-1 alpha (IL1a), IL1A (gene 3552)
Nature of the experiment: BSK_LPS_IL1a: BioMAP Diversity Plus: LPS Assay for Interleukin-1 alpha (IL1a) Biomarker Activity (AID 2283080). To be noted: primary human HUVEC with PBMC; actives raise or lower the signal. In short, it runs like this: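 Primary human HUVEC and PBMC co-culture stimulated with LPS is dosed and harvested at 24 h. Both increases and decreases in ELISA-measured IL-1a are scored relative to DMSO.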

Read-out in experiment [8]: Monocyte Chemoattractant Protein-1 (MCP1), CCL2 (gene 6347)
Nature of the experiment: BSK_LPS_MCP1: BioMAP Diversity Plus: LPS Assay for Monocyte Chemoattractant Protein-1 (MCP1) Biomarker Activity (AID 2283081).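 On AC50: secreted MCP-1 protein quantified by ELISA in culture supernatant.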 To be noted: primary human HUVEC with PBMC; actives raise or lower the signal. In short, it runs like this:
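Values derive from bidirectional fitting against DMSO of ELISA-measured MCP-1 in a human primary endothelial and mononuclear cell co-culture, 24 h after chemical addition under LPS activation.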

Experiment [9] is described as follows: BSK_LPS_PGE2: BioMAP Diversity Plus: LPS Assay for Prostaglandin E2 (PGE2) Biomarker Activity (AID 2283082).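 On AC50: secreted prostaglandin E2 measured by ELISA in LPS-stimulated co-culture.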 To be noted: primary human HUVEC with PBMC; actives raise or lower the signal. The method in brief:
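LPS-activated HUVEC/PBMC co-culture; cmpd dosed, 24 h; PGE2 by ELISA; bidirectional fit vs DMSO; SRB (0.1%, TCA-fixed, 560 nm) in parallel plates for overt cytotox.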

Read-out in experiment [10]: Macrophage colony-stimulating factor (MCSF), CSF1 (gene 1435)
Description: BSK_LPS_MCSF: BioMAP Diversity Plus: LPS Assay for Macrophage colony-stimulating factor (MCSF) Biomarker Activity (AID 2283083). As to conditions: primary human HUVEC with PBMC; actives raise or lower the signal. In short, it runs like this: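 Bidirectional fit versus DMSO of ELISA-measured M-CSF in co-cultured human umbilical vein endothelial cells and PBMC, sampled 24 h after dosing.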

Read-out in experiment [11]: Tissue Factor, F3 (gene 2152)
Description: BSK_LPS_TissueFactor: BioMAP Diversity Plus: LPS Assay for Tissue Factor Biomarker Activity (AID 2283084). As to conditions: primary human HUVEC with PBMC; actives raise or lower the signal. The method in brief: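 Read-out: CD142 ELISA, 24 h. System: LPS-driven human endothelial/PBMC co-culture. Analysis: up- or down-signal fitted against DMSO.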

Read-out in experiment [12]: Tumor necrosis factor (Homo sapiens) (UniProt P01375)
Description: BSK_LPS_TNFa: BioMAP Diversity Plus: LPS Assay for Tumour Necrosis Factor alpha (TNFa) Biomarker Activity (AID 2283085). To be noted: primary human HUVEC with PBMC; actives raise or lower the signal. In short, it runs like this:
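Read-out is ELISA of TNFa in primary human endothelial cell–PBMC co-cultures at 24 h after compound. Activity in either direction was fitted against DMSO.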

Read-out in experiment [13]: Vascular cell adhesion molecule 1 (VCAM1), VCAM1 (gene 7412)
Description: BSK_LPS_VCAM1: BioMAP Diversity Plus: LPS Assay for Vascular cell adhesion molecule 1 (VCAM1) Biomarker Activity (AID 2283086). To be noted: primary human HUVEC with PBMC; actives raise or lower the signal. The method in brief: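 HUVEC + PBMC co-culture, LPS system; compound 24 h; VCAM-1 by ELISA; bidirectional fit vs DMSO control; parallel SRB (0.1%, TCA-fixed, 560 nm) for cytotoxicity.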

Read-out in the next experiment: CD38, CD38 (gene 952)
Description: BSK_SAg_CD38: BioMAP Diversity Plus: SAg Assay for CD38 Biomarker Activity (AID 2283087). As to conditions: primary human HUVEC with PBMC; actives raise or lower the signal. The method in brief: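 Human HUVEC plus PBMC co-culture stimulated with superantigen; CD38 measured by ELISA 24 h after chemical dosing. Fluorescence read-out, bidirectional fit against DMSO; cytotoxicity tracked in parallel by SRB and Alamar Blue.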

Read-out in experiment [14]: CD40, CD40 (gene 958)
Nature of the experiment: BSK_SAg_CD40: BioMAP Diversity Plus: SAg Assay for CD40 Biomarker Activity (AID 2283088). To be noted: primary human HUVEC with PBMC; actives raise or lower the signal. The method in brief: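 Endpoint derived by fitting increases or decreases versus DMSO controls. CD40 is detected by fluorescence ELISA in a human vascular co-culture of endothelium and PBMC at 24 h.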

Read-out in a further experiment: CD69, CD69 (gene 969)
Nature of the experiment: BSK_SAg_CD69: BioMAP Diversity Plus: SAg Assay for CD69 Biomarker Activity (AID 2283089).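 On AC50: cell surface CD69 protein quantified by ELISA with fluorescence detection.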 As to conditions: primary human HUVEC with PBMC; actives raise or lower the signal. The method in brief:
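Endothelial/PBMC co-culture; chemical added; 24 h incubation; CD69 ELISA with fluorescence detection; bidirectional fit vs DMSO.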

Read-out in experiment [15]: Monocyte Chemoattractant Protein-1 (MCP1), CCL2 (gene 6347)
Nature of the experiment: BSK_SAg_MCP1: BioMAP Diversity Plus: SAg Assay for Monocyte Chemoattractant Protein-1 (MCP1) Biomarker Activity (AID 2283090). As to conditions: primary human HUVEC with PBMC; actives raise or lower the signal. The method in brief: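 MCP-1 levels in the endothelial–PBMC SAg co-culture were quantified by ELISA at 24 h post-dosing; both increases and decreases versus DMSO scored. Cytotoxicity monitored by SRB total protein in parallel cultures.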

Read-out in experiment [16]: E-selectin (Homo sapiens) (UniProt P16581)
Description: BSK_SAg_Eselectin: BioMAP Diversity Plus: SAg Assay for Eselectin Biomarker Activity (AID 2283091). To be noted: primary human HUVEC with PBMC; actives raise or lower the signal. In short, it runs like this:
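Endpoint values derive from bidirectional fitting relative to DMSO, using ELISA-measured E-selectin in a human vascular co-culture (umbilical vein endothelium plus PBMC) sampled 24 h after dosing.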

Read-out in experiment [17]: Monokine induced gamma interferon (MIG), CXCL9 (gene 4283)
Description: BSK_SAg_MIG: BioMAP Diversity Plus: SAg Assay for Monokine induced gamma interferon (MIG) Biomarker Activity (AID 2283092). To be noted: primary human HUVEC with PBMC; actives raise or lower the signal. In short, it runs like this:
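Measures CXCL9 protein by ELISA in a human vascular primary-cell co-culture (umbilical vein endothelium with PBMC) 24 h after chemical addition. Activity is scored up or down from the DMSO control.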

Activity calls are given as the source filed them. How the source made its calls: active means hit-call score of the fitted dose curve at least 0.9, where 1 is the maximum; inactive means score below 0.9.

Tumor necrosis factor (Homo sapiens), sequence (P01375 whole entry, looked up): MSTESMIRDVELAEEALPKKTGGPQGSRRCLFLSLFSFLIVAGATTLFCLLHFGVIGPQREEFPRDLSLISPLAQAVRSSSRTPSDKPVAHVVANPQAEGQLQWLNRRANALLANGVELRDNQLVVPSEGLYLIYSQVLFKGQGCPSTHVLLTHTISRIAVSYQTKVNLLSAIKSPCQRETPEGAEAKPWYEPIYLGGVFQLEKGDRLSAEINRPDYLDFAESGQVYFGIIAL
E-selectin (Homo sapiens), sequence (P16581 whole entry, looked up): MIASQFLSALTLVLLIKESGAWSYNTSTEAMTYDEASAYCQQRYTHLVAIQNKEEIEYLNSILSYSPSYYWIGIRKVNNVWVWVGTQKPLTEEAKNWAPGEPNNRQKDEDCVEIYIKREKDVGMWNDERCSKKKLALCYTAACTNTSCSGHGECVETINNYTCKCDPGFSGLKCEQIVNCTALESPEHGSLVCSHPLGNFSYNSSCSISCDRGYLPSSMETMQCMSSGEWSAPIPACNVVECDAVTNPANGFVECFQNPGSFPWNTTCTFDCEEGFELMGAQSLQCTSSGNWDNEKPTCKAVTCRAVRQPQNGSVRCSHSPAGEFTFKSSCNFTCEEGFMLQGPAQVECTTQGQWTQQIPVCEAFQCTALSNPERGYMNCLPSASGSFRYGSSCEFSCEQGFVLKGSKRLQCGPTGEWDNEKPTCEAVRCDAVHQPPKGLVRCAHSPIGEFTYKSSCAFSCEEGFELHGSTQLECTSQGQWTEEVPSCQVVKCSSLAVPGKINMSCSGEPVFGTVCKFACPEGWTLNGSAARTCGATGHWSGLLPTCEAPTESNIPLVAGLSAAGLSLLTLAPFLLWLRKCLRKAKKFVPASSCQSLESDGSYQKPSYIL

As for `CCCCCCCCCCCO`, the outcome is “inactive” in experiment [1]; “inactive” in [2]; “inactive” with CD40, CD40 (gene 958) [3]; “inactive” in [4]; “inactive” in experiment [5]; “inactive” in [6]. Further, the outcome in experiment [7], in [8], in experiment [9], in [10], in [11] and in [12] was inactive. Moreover, the outcome in experiment [13] was “inactive”; with CD38, CD38 (gene 952), “inactive”; with CD40, CD40 (gene 958) [14], “inactive”; with CD69, CD69 (gene 969), “inactive”; in [15], “inactive”; in experiment [16], “inactive”. Moreover, the result in [17] was inactive.
As to `O=C(Nc1ccc(Cl)cc1)Nc1ccc(Cl)c(Cl)c1`, the AC50 in [1] was 1.49 µM (active); in the experiment with CD40, CD40 (gene 958) [3] it was 2.42 µM (active); in experiment [4] it was 2.15 µM (active); in experiment [5], 1.74 µM (active); in [6] it was 2.03 µM (active); in experiment [7] it was 3.86 µM (active). The AC50 in experiment [8] is 3.51 µM (active); in experiment [9] it was 1.9 µM (active); in [10] it was 11.8 µM (active); in experiment [11], 2.26 µM (active); in experiment [12], 3.23 µM (active); in experiment [13], 3.92 µM (active). Besides, the AC50 with CD38, CD38 (gene 952) is 2.11 µM (active); with CD40, CD40 (gene 958) [14], 3.04 µM (active); with CD69, CD69 (gene 969), 1.91 µM (active); in experiment [15], 3.32 µM (active); in experiment [16], 2.6 µM (active); in [17], 2.11 µM (active). For the same compound, in experiment [2], the result was inactive.
On to `CCN(CC)C(=O)c1cc(S(=O)(=O)Cc2ccccc2)c(N2CCC(c3ccccc3)CC2)cc1N(CC)CCN(C)C`, for which the AC50 in experiment [1] was 24 µM (active); in the experiment with CD40, CD40 (gene 958) [3], 8.94 µM (active); in [4] it was 27.6 µM (active); in experiment [5], 18.7 µM (active); in [6] it was 10.5 µM (active); in experiment [7], 8.53 µM (active). Also, the AC50 in experiment [8] is 19.5 µM (active); in experiment [10] it was 11.8 µM (active); in experiment [11], 33.5 µM (active); in experiment [12], 12.4 µM (active); in [13], 11.5 µM (active); with CD38, CD38 (gene 952) it was 9.58 µM (active). Besides, the AC50 in the experiment with CD40, CD40 (gene 958) [14] was 10.4 µM (active); with CD69, CD69 (gene 969), 9.82 µM (active); in experiment [15] it was 11.8 µM (active); in [16], 11.4 µM (active). For the same compound, the result in [2] and in experiment [9] was inactive.
In the case of `O=C1CCC(C2CCCCC2)CC1`, the concentration at half-maximal activity (AC50) in [1] was 31.8 µM (active). The outcome in [2] was “inactive”; with CD40, CD40 (gene 958) [3], “inactive”; in [4], “inactive”; in experiment [5] it was “inactive”; in experiment [6], “inactive”; in experiment [7], “inactive”. Besides, the outcome in [8], in experiment [9], in experiment [10], in experiment [11], in experiment [12] and in [13] was inactive. In addition, the outcome was “inactive” in the experiment with CD38, CD38 (gene 952); “inactive” with CD40, CD40 (gene 958) [14]; “inactive” with CD69, CD69 (gene 969); “inactive” in [15]; “inactive” in [16].
